The source of these data is PubChem BioAssay (Tox21).

The nature of test [1]: qHTS assay to identify small molecule agonists of the constitutive androstane receptor (CAR) signaling pathway - cell viability counter screen (AID 1224836). Further: nearly all actives have a fitted effect of over 45% in size. Put shortly:
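HepG2-CYP2B6-hCAR, 2500 cells/well, 4 h pre-incubation; cpd 15 conc + PK11195 0.75 uM final; 23 h, 37 C/5% CO2; CellTiter-Fluor, fluorescence.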

Test [2] in a line: qHTS assay to identify small molecule antagonists of the constitutive androstane receptor (CAR) signaling pathway - cell viability counter screen (AID 1224837). Further: nearly all actives have a fitted effect of over 45% in size. Put shortly: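 Read-out: CellTiter-Fluor fluorescence after 23 hr at 37 C/5% CO2. Cells: HepG2 double-stable for hCAR and CYP2B6-2.2kb. Compounds tested at 15 concentrations in the presence of CITCO, final concentration 50 nM.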

In test [3] the target is Nuclear receptor subfamily 1 group I member 3 (Homo sapiens) (UniProt Q14994). Description: qHTS assay to identify small molecule agonists of the constitutive androstane receptor (CAR) signaling pathway (AID 1224839). Further: nearly all actives have a fitted effect of over 15% in size. Further: potency means the concentration at half of the fitted maximal effect.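 On activation: HepG2 cells stably carrying human CAR and a CYP2B6 luciferase reporter.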 Put shortly:
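HepG2-CYP2B6-hCAR cells, 2500/well, 4 h pre-incubation; compounds 15 conc.; PK11195 0.75 uM final; 24 h, 37 C/5% CO2; ONE-Glo luciferase read.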
Background: In qHTS, concentration-response curves come from the screen itself.

Test [4] in a line: qHTS assay to identify small molecule antagonists of the estrogen related receptor signaling pathway with the pleiotropic PPARgamma coactivator (PGC) from Tox21 10K library - cell viability counter screen (AID 1224840; active means well fitted cell-killing curve with a large enough effect in the repeat runs, not every such curve was filed as active; further: nearly all actives have a fitted effect of over 40% in size). Put shortly: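 Fluorescence read-out of CellTiter-Fluor viability reagent, added after cells had been exposed to compound in DMSO for 17.5 h at 37 C; 30 min development at 37 C/5% CO2. Cells: PGC/ERR line, 2,000/well.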

A short description of test [5]: qHTS assay to identify small molecule agonists of the estrogen related receptor signaling pathway with the pleiotropic PPARgamma coactivator (PGC) from Tox21 10K library (AID 1224842). Further: nearly all actives have a fitted effect of over 15% in size. Further: potency means the concentration at half of the fitted maximal effect. Put shortly: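 PGC/ERR reporter cells (NTP line) were seeded 2,000 per well, rested 6 h at 37 C/5% CO2, then pin-dosed with compounds in DMSO for 18 h at 37 C; luciferase read by One-Glo luminescence after 30 min at room temperature.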

Test [6] in a line: qHTS assay to identify small molecule agonists of the hypoxia (HIF-1) signaling pathway - cell viability counter screen (AID 1224844; calls by dose curve; further: nearly all actives have a fitted effect of over 50% in size). Put shortly: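 CellTiter-Glo luminescence read-out, 30 min RT, taken in the same wells as the beta-lactamase HRE reporter assay; HRE-bla ME-180 cells, 0.5% dialyzed FBS, 17 hr compound treatment at 37C, 5% CO2.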
The nature of test [7]: qHTS assay to identify small molecule agonists of H2AX (AID 1224845; active means well fitted activation curve with a large enough effect in the signal ratio in the repeat runs, not every such curve was filed as active; the % refers to the signal ratio; further: potency means the concentration at half of the fitted maximal effect). Put shortly: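 Wild-type CHO-K1 cells plated overnight, then exposed 3 hr at 37C to compounds at 15 concentrations (0.76% DMSO). Lysed, then HTRF anti-pH2AX(S139)-cryptate/anti-H2AX-d2 detection after 24 hr at room temperature; emissions 665 and 620 nm.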
Test [8] can be described thus: qHTS assay to identify small molecule agonists of the hypoxia (HIF-1) signaling pathway (AID 1224846; active means well fitted activation curve with a large enough effect in the signal ratio in the repeat runs, not every such curve was filed as active; the % refers to the signal ratio). Put shortly: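 Beta-lactamase FRET read-out (CCF4-AM substrate) from ME-180 cells carrying an HRE-driven bla reporter, after 17 hrs compound exposure at 37C/5% CO2. Cells were seeded at 2,000 per well in 0.5% dialyzed FBS medium and preincubated 5 hrs.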
Test [9] can be described thus: qHTS assay to identify small molecule agonists of H2AX - cell viability counter screen (AID 1224847; calls by dose curve; further: top concentration of the series differs between compounds; nearly all actives have a fitted effect of over 30% in size). Put shortly:
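Cells plated first: CHO-K1, 1000 per well in 10% FBS medium, incubated overnight at 37C. Then 15-point compound titration added (final DMSO 0.76%) for 3 hr. Finally CellTiter-Glo added and luminescence read.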

Test [10] is described as follows: qHTS assay to identify small molecule antagonists of the estrogen related receptor (ERR) signaling pathway from Tox21 library (AID 1224848). Further: nearly all actives have a fitted effect of over 50% in size. Put shortly: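 Tox21 10K compounds in DMSO tested for ERR pathway antagonism in NTP's ERR cell line; 18 h, 37 C exposure; ONE-Glo luminescence.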
Test [11] in a line: qHTS assay to identify small molecule agonists of the estrogen related receptor (ERR) signaling pathway from Tox21 library (AID 1224849; calls by dose curve; further: nearly all actives have a fitted effect of over 15% in size). The note with it: ERR reporter cell line, ONE-Glo luciferase, 18 h; at 92.4 µM (top of the series) unless noted. Put shortly:
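Luminescence readout (ONE-Glo, 30 min RT) after 18 h compound exposure at 37 C of NTP-supplied ERR reporter cells; cells were plated 6 h before compound addition by pin tool.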

Test [12] can be described thus: qHTS RealTime-Glo MT Cell Viability Assay in HepG2 cells - 24 hour (AID 1224867). Further: nearly all actives have a fitted effect of over 50% in size. Put shortly:
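Luminescence read-out: viable HepG2 cells reduce a prosubstrate to a NanoLuc substrate, giving a signal proportional to live cell number. Reads taken at 0, 8, 16, 24, 32 and 40 h of compound exposure at 37 C.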

Test [13] in a line: qHTS RealTime-Glo MT Cell Viability Assay in HEK293 cells - 32 hour (AID 1224868). Further: nearly all actives have a fitted effect of over 50% in size. Further: potency means the concentration at half of the fitted maximal effect. Put shortly: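 Nonlytic real-time viability readout: viable cells convert prosubstrate to NanoLuc substrate, giving luminescence proportional to live cell number. HEK293, 600 cells/well, compound added after 5 h, continuous culture at 37 C.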
The nature of test [14]: A CellTox Green Cytotoxicity Assay to monitor cytotoxicity in HEK293 cells - 0 hour (AID 1224869). Further: nearly all actives have a fitted effect of over 50% in size. Put shortly:
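Read-out: fluorescence of a cell-impermeant cyanine dye staining DNA of dead cells, proportional to cytotoxicity. HEK293, 600 cells/well with reagent, compound (23 nL DMSO) added after 5 h; reads at 0, 8, 16, 24, 32, 40 h.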

A short description of test [15]: qHTS RealTime-Glo MT Cell Viability Assay in HepG2 cells - 40 hour (AID 1224870). Further: nearly all actives have a fitted effect of over 50% in size. Put shortly: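 HepG2 cells mixed with RealTime-Glo MT reagents (NanoLuc plus cell-permeant prosubstrate) were seeded at 600 cells/well, incubated 5 h at 37 C/5% CO2, then pinned with compounds in DMSO; nonlytic luminescence tracked viability during 40 h treatment.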
Test [16] concerns the target Nuclear receptor subfamily 1 group I member 3 (Homo sapiens) (UniProt Q14994). Description: qHTS assay to identify small molecule antagonists of the constitutive androstane receptor (CAR) signaling pathway (AID 1224838).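 Further: HepG2 cells stably expressing hCAR with CYP2B6 luciferase reporter stimulated by CITCO; nearly all actives have a fitted effect of over 40% in size.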 Further: potency means the concentration at half of the fitted maximal effect. Put shortly: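 Read-out: ONE-Glo luciferase luminescence after 30 min at room temperature. HepG2-CYP2B6-hCAR double-stable cells, compounds in 15-point titration plus 50 nM CITCO final, 24 h at 37 C/5% CO2.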

A short description of test [17]: qHTS assay to identify small molecule antagonists of the estrogen related receptor signaling pathway with the pleiotropic PPARgamma coactivator (PGC) from Tox21 10K library (AID 1224841; call rule not given here). Put shortly: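 Luminescence read-out (One-Glo luciferase reagent, 30 min at room temperature) from PGC/ERR cells exposed to DMSO-dissolved test compounds for 18 h at 37 C; cells, 2,000 per well, had been preincubated 6 h before compound transfer.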

For test [18], the target named is Thyrotropin receptor (Homo sapiens) (UniProt P16473). Description: qHTS assay to identify small molecule agonists of the thyroid stimulating hormone receptor (TSHR) signaling pathway (AID 1224843; calls by dose curve; further: nearly all actives have a fitted effect of over 45% in size). Put shortly:
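Using 15 concentrations per compound in triplicate, cAMP production was monitored in TSHR-HEK293 cells after 30 min compound incubation at RT; HTRF reagents followed, with fluorescence intensity recorded after 1 h.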

For test [19], the target named is Luciferin 4-monooxygenase (Photinus pyralis) (UniProt P08659). Description: qHTS assay to identify small molecule inhibitors of firefly luciferase (AID 1224835). Further: nearly all actives have a fitted effect of over 25% in size. Further: potency means the concentration at half of the fitted maximal effect. Put shortly: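 Quantitative HTS format; KM concentrations of both substrates. Purified P. pyralis FLuc activity quantified from luminescence images.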
Luciferin 4-monooxygenase (Photinus pyralis), sequence (P08659 whole entry, looked up): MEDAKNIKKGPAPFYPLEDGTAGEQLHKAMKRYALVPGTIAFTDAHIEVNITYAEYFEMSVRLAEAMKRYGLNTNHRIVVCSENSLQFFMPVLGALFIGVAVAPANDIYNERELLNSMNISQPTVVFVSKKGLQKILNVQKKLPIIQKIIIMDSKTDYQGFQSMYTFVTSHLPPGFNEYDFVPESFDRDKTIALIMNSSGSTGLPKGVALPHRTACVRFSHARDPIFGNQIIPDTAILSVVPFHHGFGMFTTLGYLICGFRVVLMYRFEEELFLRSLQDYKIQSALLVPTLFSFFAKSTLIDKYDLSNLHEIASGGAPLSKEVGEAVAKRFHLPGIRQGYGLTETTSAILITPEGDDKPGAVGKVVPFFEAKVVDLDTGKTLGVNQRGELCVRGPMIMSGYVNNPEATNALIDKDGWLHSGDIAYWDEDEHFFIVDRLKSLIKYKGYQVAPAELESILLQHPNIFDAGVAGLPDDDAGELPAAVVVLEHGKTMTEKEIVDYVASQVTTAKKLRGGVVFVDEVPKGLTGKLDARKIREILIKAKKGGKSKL

A number with no mark means an inactive call. Inconclusive results are not listed. The source made the active and inactive calls. Unless noted, the call rests on the fitted dose curve; in most records, active means well fitted curve in the direction sought with a large enough effect in the repeat runs; inconclusive means weak or mixed curves; inactive means no such curve, though single readings can be large; an effect the other way counts as inactive or inconclusive.
On the % scale 0 is the no-effect control and ±100 the full control effect.

Nuclear receptor subfamily 1 group I member 3 (Homo sapiens), sequence (Q14994 whole entry, looked up): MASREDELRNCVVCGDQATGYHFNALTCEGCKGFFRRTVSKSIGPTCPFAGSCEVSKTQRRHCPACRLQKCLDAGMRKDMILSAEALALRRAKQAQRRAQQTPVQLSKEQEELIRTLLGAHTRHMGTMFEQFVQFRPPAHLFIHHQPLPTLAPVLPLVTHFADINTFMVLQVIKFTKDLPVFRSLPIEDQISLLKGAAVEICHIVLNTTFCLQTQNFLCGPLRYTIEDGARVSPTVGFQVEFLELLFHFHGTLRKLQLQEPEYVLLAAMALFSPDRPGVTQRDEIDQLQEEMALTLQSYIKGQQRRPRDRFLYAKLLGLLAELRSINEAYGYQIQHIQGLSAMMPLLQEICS
Thyrotropin receptor (Homo sapiens), sequence (P16473 whole entry, looked up): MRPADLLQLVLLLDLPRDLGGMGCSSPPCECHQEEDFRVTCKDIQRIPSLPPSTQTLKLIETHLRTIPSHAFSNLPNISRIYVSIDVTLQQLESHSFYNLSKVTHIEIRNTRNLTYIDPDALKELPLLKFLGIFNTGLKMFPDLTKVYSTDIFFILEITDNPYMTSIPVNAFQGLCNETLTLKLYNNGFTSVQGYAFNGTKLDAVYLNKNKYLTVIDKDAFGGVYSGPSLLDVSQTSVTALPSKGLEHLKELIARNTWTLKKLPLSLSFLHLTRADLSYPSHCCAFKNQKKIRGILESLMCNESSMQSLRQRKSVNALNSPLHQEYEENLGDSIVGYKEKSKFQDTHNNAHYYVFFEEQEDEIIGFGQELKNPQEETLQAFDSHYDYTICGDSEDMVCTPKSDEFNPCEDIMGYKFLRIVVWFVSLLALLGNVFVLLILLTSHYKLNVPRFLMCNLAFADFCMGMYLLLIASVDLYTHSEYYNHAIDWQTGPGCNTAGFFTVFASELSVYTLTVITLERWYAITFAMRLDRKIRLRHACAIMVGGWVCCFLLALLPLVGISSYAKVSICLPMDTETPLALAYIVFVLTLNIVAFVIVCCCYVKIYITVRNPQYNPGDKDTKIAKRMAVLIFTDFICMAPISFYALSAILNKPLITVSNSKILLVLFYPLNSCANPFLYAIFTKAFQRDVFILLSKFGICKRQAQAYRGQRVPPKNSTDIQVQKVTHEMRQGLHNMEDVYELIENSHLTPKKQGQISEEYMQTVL

Regarding `COc1ccc(/C=C/c2cc(OC)cc(=O)o2)cc1`, the Potency result in test [1], in test [2], in test [4], in test [6], in [7] and in test [9] was “inactive” throughout. For the same compound, the Potency result in test [10], in test [14] and in [15] was “inactive” in each case. The Potency in [3] is 6.26 µM (active); in test [5] it was 7.88 µM (active); in test [13], 11.2 µM (active). The compound was classed as inactive in [8] and in test [12]. The activity change, positive = activation in test [11] is 55.8% [at 42.5 µM] (active).
For the compound `CC(COc1ccccc1)NC(C)C(O)c1ccc(O)cc1` (centres undefined), the Potency entry in test [1], in [2], in test [16], in test [3], in test [4] and in test [17] was “inactive” in each case. In addition, the Potency entry in [5], in test [18], in test [6], in test [7], in test [9] and in [10] was “inactive” each time. For the same compound, the Potency entry in test [13], in test [14] and in [15] was “inactive” each time. Also, the compound was called inactive in test [8]. For the same compound, in [11], the activity change, positive = activation was 0.415% [at 42.5 µM].
As to `C=CC(C)(O)CC/C=C(/C)CCC=C(C)C` (centres undefined), the Potency result in test [1], in test [2], in test [4], in test [6], in test [7] and in test [9] was “inactive” each time. For the same compound, the Potency result in test [13] and in [14] was “inactive” each time. In test [8], the result was inactive.
As for `O=C(O)CCc1nc2ccccc2[nH]1`, the Potency result in test [19], in test [1], in test [2], in [4], in [6] and in test [7] was “inactive” throughout. For the same compound, the Potency result in test [9], in test [13] and in test [15] was “inactive” in each case. Moreover, the compound was classed as inactive in [8].
`C/C(=C\C(C)CC(C)CC(C)C)C1CC(=O)OC1=O` (centres undefined): the Potency in test [19] was 89.4 µM (active). For the same compound, the Potency result in test [1], in test [4], in test [18], in test [6], in test [7] and in test [9] was “inactive” each time. For the same compound, the Potency entry in [13] and in test [15] was “inactive” in each case. Moreover, the call in [12] was inactive.
In the case of `CC(C)CCCCCCCOC(=O)c1ccc(C(=O)OCCCCCCCC(C)C)c(C(=O)OCCCCCCCC(C)C)c1`, the Potency entry in test [19], in [1], in test [2], in [3], in [4] and in test [5] was “inactive” each time. The Potency result in [18], in [6], in [9], in [10], in test [13] and in test [14] was “inactive” in each case. Further, the Potency entry in test [15] is “inactive”. Moreover, the outcome in [8] and in test [12] was inactive. For the same compound, the activity change, positive = activation in test [11] is -6.08%.
For the compound `CCC1=C(C)CN(C(=O)NCCc2ccc(S(=O)(=O)NC(=O)NC3CCC(C)CC3)cc2)C1=O` (centres undefined), the Potency entry in test [19], in test [1], in test [2], in test [4], in test [17] and in test [5] was “inactive” each time. Further, the Potency entry in test [18], in test [6], in test [7], in test [9], in [10] and in test [13] was “inactive” each time. Moreover, the compound was classed as inactive in test [8]. The activity change, positive = activation in test [11] is -15.8% [at 42.5 µM].
For `Nc1nc(Cl)nc2c1ncn2[C@H]1C[C@H](O)[C@@H](CO)O1`, the Potency entry in test [1], in test [2], in test [3], in test [4], in [6] and in test [13] was “inactive” each time. Besides, the Potency entry in test [14] and in [15] was “inactive” in each case. Further, the Potency in test [16] is 0.121 µM (active); in test [7], 14.1 µM (active). Moreover, in test [12], the result was inactive.
In the case of `NC(=O)c1ccccc1`, the Potency result in [1], in test [2], in test [16], in test [3], in test [18] and in test [6] was “inactive” throughout. Further, the Potency entry in test [7], in test [9], in test [13], in [14] and in test [15] was “inactive” throughout. Besides, the compound was classed as inactive in [12].
